14-3-3 Bad inh: disrupts binding of bovine 14-3-3 zeta to phospho-Bad peptide | TR-FRET 14-3-3zeta/Dy647-pBad peptide displacement, 1 h | AID 781 | inhibition, % at 21.7 µM | 220,000 tested, 0.71% active | P63103;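 active means inhibition above about 70%, limit read from the data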
Mcl-1 Bim block: disrupts Bim peptide binding to human Mcl-1. Bead-based flow cytometry, Bim peptide-Mcl-1 binding. 190,000 tested, 0.1% active. inhibition, % at 10 µM. AID 1009. Q07820; in the data active means inhibition above about 40%
Target sequence (Q07820 whole entry, looked up): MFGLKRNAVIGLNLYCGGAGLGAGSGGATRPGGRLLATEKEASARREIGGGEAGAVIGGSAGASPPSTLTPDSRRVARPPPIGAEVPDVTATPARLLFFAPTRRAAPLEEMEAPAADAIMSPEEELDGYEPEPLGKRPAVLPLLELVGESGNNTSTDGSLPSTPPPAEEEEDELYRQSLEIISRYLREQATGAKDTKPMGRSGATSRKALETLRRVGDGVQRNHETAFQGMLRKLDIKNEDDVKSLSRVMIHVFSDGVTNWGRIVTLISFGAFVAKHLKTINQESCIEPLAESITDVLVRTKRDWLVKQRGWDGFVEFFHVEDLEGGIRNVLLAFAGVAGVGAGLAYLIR
Mcl1 Bid PPI: disrupts binding of human Mcl-1 to Bid peptide; Q07820; TR-FRET Mcl-1/Bid-Dy647 peptide binding, 1536-well; inhibition, % at 21.7 µM; 220,000 tested, 0.97% active; AID 1021;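 active means compounds that cut the binding signal by more than half at the single screening dose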;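 further: His-tagged Mcl-1 with europium anti-His antibody binding Bid BH3 peptide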
Pf gamet viab: inhibitors of late stage P. falciparum gametocyte viability; P. falciparum stage V gametocytes, ATP luminescence, 24 h; inhibition, % at 10.9 µM; 150,000 tested, 0.065% active; AID 743093;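 active means inhibition above the mean plus 3 SD of compounds within the control limits, set per campaign, cut at about 38% in these data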
Mcl1-Noxa inh: Mcl-1/Noxa interaction inhibition | inhibition, % at 21.7 µM | TR-FRET Mcl-1/Noxa peptide binding, 2 h | 220,000 tested, 1.5% active;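 active means compounds that cut the protein-peptide binding signal by more than 50% relative to plate controls in a single-dose test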;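 further: His-tagged Mcl-1 with rhodamine Noxa BH3 peptide and terbium anti-His antibody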
Hck-Nef inh: inhibitors of human Hck kinase activated by Nef. 220,000 tested, 0.68% active. AID 463187. inhibition, % at 20 µM. P08631. Recombinant Hck-YEEI plus Nef, Z-Lyte FRET kinase assay;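 active means Hck-Nef kinase inhibition above about 50%, limit read from the data; inactive means inhibition below that limit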
Of the large screens only hits and unclear results are named; the others gave an inactive call. Sampled rows, rich in hits. Any-hit rate of the full collection: about 2.9%.

CCS(=O)(=O)c1ccc(S(=O)(=O)CC)s1	Mcl1 Bid PPI 70.5 (no result: Pf gamet viab)
C=CCn1c(=N)c(C#N)cc2c(=O)n3ccccc3nc21	none (no result: Pf gamet viab)
N#Cc1c(-c2ccccc2)cc(-c2ccco2)c(C#N)c1N	Mcl1-Noxa inh 73.7 (no result: Pf gamet viab)
CC(C)(C)N(NC(=O)Nc1ccc(Cl)c(Cl)c1)C(=O)c1ccccc1	none (no result: Pf gamet viab)
COc1ccc2nc(SCC(=O)NC(C)C)[nH]c2c1	14-3-3 Bad inh 79.7
Cn1c(N)c(C(=O)COC(=O)c2cc(-c3ccco3)nc3ccccc23)c(=O)n(C)c1=O	Mcl1-Noxa inh 87 (no result: Pf gamet viab)
CCc1nnc(NC(=O)CSc2nnc(C)n2CC2CCCO2)s1 (centres undefined)	none
COc1ccccc1N1C(=O)C=C(Sc2nc(C)cc(C)n2)C1=O	Mcl1-Noxa inh 54 (no result: Mcl-1 Bim block)
COc1cc(Cl)c(C)cc1NC(=O)CSc1cc(Cl)ccc1Cl	Mcl1-Noxa inh 56
COc1cccc(N=c2oc3ccccc3cc2-c2nc3ccccc3[nH]2)c1	Mcl1 Bid PPI 56 (no result: Pf gamet viab)
CN(C)CCC1Sc2ccccc2Oc2ccccc21 (centres undefined)	Mcl1 Bid PPI 58
CC1=CC(C)(C)Nc2ccccc21	Mcl1-Noxa inh 67
O=S(=O)(c1cccs1)N1CCN(c2ccnc3cc(Cl)ccc23)CC1	none (no result: Mcl-1 Bim block)
CCCCNC(=S)N(C)N=C1CCC(c2ccccc2)CC1 (centres undefined)	none
CC1CCN(CCCn2c(=S)[nH]c3c(sc4ccccc43)c2=O)CC1	Mcl1-Noxa inh 59
Cc1ccc(-n2c(SCC(=O)NCCN3C(=O)CSC3=O)nnc2-c2ccccc2)cc1C	Mcl1 Bid PPI 52 (no result: Pf gamet viab)
O=C1/C(=C/c2ccc(O)c(O)c2)SC(=S)N1Nc1ccccc1	Mcl1-Noxa inh 60 (no result: Pf gamet viab)
CC1CCN(CCCn2c(=S)[nH]c3c(sc4ccc([N+](=O)[O-])cc43)c2=O)CC1	none
CCC(C(=O)Nc1cc(Cl)ccc1OC)c1ccccc1 (centres undefined)	none (no result: Pf gamet viab)
COc1cc(-c2nc(-c3ccccc3)c(-c3cccs3)[nH]2)cc(OC)c1O	Mcl1-Noxa inh 54.7 (no result: Pf gamet viab)
COc1cc(/C=N/NC(N)=O)cc([N+](=O)[O-])c1O	Mcl1-Noxa inh 52.2
COc1cc(S(=O)(=O)NCCCN2CCOCC2)ccc1-n1cnnn1	14-3-3 Bad inh 70
COc1cccc(CC(=O)NCC2(N3CCCCC3)CCCCC2)c1	none
CCC(=O)OC1(C#CCOc2ccc(OC)cc2)CCN(C)CC1	Mcl1 Bid PPI 53 (no result: Pf gamet viab)
COc1ccc2c(c1)NC(C)(C)C=C2C	none
O=C(Cn1[nH]c(=O)c2ccccc2c1=O)OCC(=O)N1CCCc2ccccc21	none (no result: Pf gamet viab)
CCOc1cc(C(=O)Nc2ccc(F)cc2)cc(Br)c1OC	none
CC(=O)Nc1ccc(C(=O)/C=C/c2ccco2)cc1	Mcl1-Noxa inh 60.9
S=C1NC[C@H](c2ccccc2)N1CC1CCCCC1	none
OC(COC(c1ccccc1)c1ccccc1)CN1CCOCC1 (centres undefined)	none
COC(=O)c1cc(NC(=S)NCc2ccc(Cl)cc2)cc(C(=O)OC)c1	Mcl1 Bid PPI 97 (no result: Pf gamet viab)
O=c1c2ccccc2n(Cc2ccc(F)cc2)c(=O)n1C1CCCC1	none
O=C(c1noc2c1CCCC2)N1CCOCC1	none (no result: Pf gamet viab)
NS(=O)(=O)c1ccc(N=Nc2ccc(=O)[nH]c2O)cc1	14-3-3 Bad inh 73, Mcl1-Noxa inh 63 (no result: Mcl-1 Bim block, Pf gamet viab)
COc1cc(/C=N/N=C2/NC(=O)C(CC(=O)O)S2)ccc1OCc1ccc(Cl)cc1 (centres undefined)	none
NC(=O)c1ccc(NC(=O)COC(=O)/C=C/c2ccc3c(c2)OCO3)cc1	none (no result: Mcl-1 Bim block)
Cc1ccc(S(=O)(=O)c2c(COC(=O)c3ccc(Cl)cc3)c(-c3ccccc3)nn2C)cc1	none (no result: Pf gamet viab)
Cc1cccc(C(=O)Nc2cccc(NC(=O)c3ccccc3)c2)c1	none (no result: 14-3-3 Bad inh, Mcl-1 Bim block, Mcl1 Bid PPI, Mcl1-Noxa inh, Hck-Nef inh)
COc1ccc(C(=O)CC(=O)C(=O)Nc2cc(Cl)c(OC)cc2OC)cc1	none
CCN(CC)c1ccc(NC(=O)c2cccnc2)cc1	none (no result: Pf gamet viab)
COCCCNC(=O)/C(C#N)=C/c1ccc(OCC(=O)O)c(OC)c1	Mcl1-Noxa inh 99.6
CCOC(=O)CSc1nnc2n1C(C)(C)Cc1ccccc1-2	Mcl1-Noxa inh 92.4
O=C(Cc1cccs1)Nc1nnc(Cc2ccccc2)s1	Mcl1-Noxa inh 82.1 (no result: Pf gamet viab)

Screening results from PubChem.
